Among the data in PubChem BioAssay (EPA / NIEHS) are outcome and AC50 values, retold here.

Molecules are shown by their SMILES. Calls of active or inactive are those of the source. How the source made its calls: active means hit-call score of the fitted dose curve at least 0.9, where 1 is the maximum; inactive means score below 0.9.

The AC50 is the concentration at which the activity in the assay is half-maximal.

Read-out in this assay: Transforming Growth Factor (TGFB1), TGFB1 (gene 7040)
The experiment in a line: LTEA_HepaRG_TGFB1: Life Technologies and Expression Analysis (LTEA) Assay for Transforming Growth Factor (TGFB1) Transporter using HepaRG (AID 2283533). The conditions noted are these: mRNA level, 48 h; actives raise or lower the signal. On the procedure: LTEA_HepaRG is a cell based, multiplexed-readout assay that uses HepaRG, a human liver cell line, with measurements taken at 48 hours after chemical dosing on a 96-well plate.LTEA_HepaRG_TGFB1 is one of 102 assay component(s) measured in the LTEA HepaRG cell culture assay. It is a marker of Cell proliferation, survival, death.Data from the assay component LTEA_HepaRG_TGFB1 was analyzed into 1 endpoint. This assay endpoint, LTEA_HepaRG_TGFB1, was analyzed with bidirectional fitting relative to DMSO as the negative control and baseline of activity. Using a type of inducible reporter, measures of mRNA induction for gain or loss-of-signal activity can be used to understand regulation of transcription factor activity. To generalize the intended target to other relatable targets, this assay endpoint is annotated to the growth factor intended target family, where the subfamily is transforming growth factor beta.
A total of 1060 chemcials from the ToxCast library were tested in eight-point concentration-response experiments. Cell culture and cytotoxicity assays were conducted at Thermo Fisher Scientific's Custom Services facility (Madison, WI). A single lot of human HepaRG cells (Thermo Fisher Scientific, Frederick, MD) was used for the cell culture experiments. 96-well format collagen type I coated plates of human HepaRG cells were prepared using established methods. Briefly, cryopreserved HepaRG cells were thawed, plated at a density of approximately 100,000 cells/well in HepaRG Thaw, Plate, and General Purpose media (HPRG770, Thermo Fisher Scientific), and incubated for 48 hours. 0.5% DMSO was selected as vehicle control to balance the requisite need of DMSO in HepaRG cultures to maintain differentiation (for example, baseline metabolism, proportions of hepatocytes vs. cholangiocytes), while enabling further hepatic receptor pathway activation (for example, PXR and CAR) in response to chemical exposure. 48 hours after plating, the culture medium was replaced with HepaRG Serum-Free Incudtion Media. Cells were exposed to each test chemical in duplicate and maintained in CO2 incubators for another 48 hours. Chemical plates were thawed to room temperature and 200x concentrations of treatment groups were prepared. 8-point conentration-reponse curves were made with the highest exposure at 100 uM, followed by half-log dilutions, all in 0.5% DMSO. Each test plate contained variouse controls, induction positive controls (1mM phenobarbital), cytotoxicity positive controls ([…] aflatoxin B1), vehicle controls (0.5% DMSO), and total lysis controls (0.5% DMSO). Cell morphology images were taken using an Essen IncuCyte FLR automated microscope, with six 96-well plates imaged in about 24 minutes. Images were captured and exported and JPEG files. Spent culture media was transfered to black-well plates for the LDH assay, and remaining media was sorted at -80 C for later use. Cells were treated with RLT buffer and frozen until shipped for gene expression analysis. Total RNA was isolated from the cell suspension in 75 uL of Buffer RLT (Qiagen, Germantown, MD 20874) by Quintiles/Expression Analysis (Durham, NC) using a custom isolation procedure. Total RNA from each plate well was transferred to a preamplification plate. Fluidigm's 96.96 Dynamic ArrayTM (Fluidigm, Amsterdam, the Netherlands) technology was used for gene expression analyses by quantitative reverse transcription polymerase chain reaction (qRT-PCR, performed by Quintiles/Expression Analysis, Durham, NC)89. Standard TaqManTM Assays (Applied Biosystems/ThermoFisher Scientific, Foster City, CA) were used to assess the expression of 93 genes selected based on their selectivity and sensitivity to important hepatic receptors known to be modulated by environmental chemicals; importance in human hepatocyte functionality; and hepatotoxicity. […]
As for `CCCCOC(=O)c1ccccc1C(=O)OCc1ccccc1`, the compound was classed as inactive.

On to `Clc1ccc(C(c2ccc(Cl)cc2)C(Cl)(Cl)Cl)cc1`, for which the compound was classed as inactive.

As to `CCNS(=O)(=O)C(F)(F)C(F)(F)C(F)(F)C(F)(F)C(F)(F)C(F)(F)C(F)(F)C(F)(F)F`, the outcome was inactive.

Turning to `O=C(Nc1ccccc1)c1ccccc1I`, the AC50 was 50 µM (active).

For `CCC(C)c1ccc(O)cc1` (stereo not given), the compound was called inactive.

For `Oc1ccccc1Cl`, the result was inactive.

Take `O=C(Oc1ccc(Br)cc1)N1CCN2CCC1CC2`: the outcome was inactive.

Turning to `ClCCOCCCl`, the outcome was inactive.

As to `[Cl-].[Cl-].[Hg+2]`, the outcome was inactive.

For `O=C(O)C1C2CCC(O2)C1C(=O)O` (stereo not given), the half-maximal activity concentration (AC50) is 35.1 µM (active).

For `CCCCCOC(=O)c1ccccc1C(=O)OCCCCC`, the compound was classed as inactive.

As for `Nc1ccc([N+](=O)[O-])cc1`, the outcome was inactive.

Consider `ClC1=C(Cl)C2(Cl)C3C(Cl)C=CC3C1(Cl)C2(Cl)Cl` (stereo not given), for which the outcome was inactive.

On to `CCCCCCCCCCCCCN1CC(C)OC(C)C1` (stereo not given), for which the outcome was inactive.

Take `ClC1=C(Cl)[C@]2(Cl)[C@H]3[C@H]([C@@H]4C=C[C@H]3C4)[C@@]1(Cl)C2(Cl)Cl`: the compound was called inactive.

As to `OCCCBr`, the call was inactive.

As to `CCCSC(=O)N(CCC)CCC`, the call was inactive.

`[As]#[In]`: the outcome was inactive.

`O=C(N[C@H](c1ccccc1)[C@@H]1CN2CCC1CC2)c1c(Cl)ccc(C(F)(F)F)c1Cl`: the AC50 was 46.2 µM (active).

With `CC(C)(C)OOC(C)(C)CCC(C)(C)OOC(C)(C)C`, the call was inactive.

In the case of `Nc1ccc(Cc2ccc(N)cc2)cc1`, the call was inactive.

On to `c1ccc(C2CO2)cc1` (stereo not given), for which the result was inactive.

Take `O=Cc1ccco1`: the compound was classed as inactive.

With `CC(C)(O)c1cnn2c(-c3ccc(F)c(-c4c(F)cccc4C#N)c3)cnc2n1`, the compound was classed as inactive.

`CC(C)(OOC(C)(C)c1ccccc1)c1ccccc1`: the call was inactive.

For `CCCCCCCCn1sccc1=O`, the compound was classed as inactive.

As to `O=C1CCCO1`, the call was inactive.

As for `CC(C)N(Cc1ccccc1)C(=O)C(C)(C)C`, the compound was called inactive.

On to `Nc1ccc(Oc2ccc(N)cc2)cc1`, for which the outcome was inactive.

Consider `O=P(OCCCl)(OCCCl)OCCCl`, for which the outcome was inactive.

As for `Oc1ccc2ccc3cccc4ccc1c2c34`, the compound was classed as inactive.

In the case of `COc1cc(C=O)cc2c1[C@H](COC(N)=O)[C@]1(OC(C)=O)ON2C[C@H]2[C@@H]1N2C(C)=O`, the AC50 is 3.38 µM (active).

Regarding `Clc1ccc(Cl)c(Cl)c1`, the call was inactive.

For `c1ccc(NNc2ccccc2)cc1`, the result was inactive.

For the compound `CC(C)(C)OOC(=O)c1ccccc1`, the compound was called inactive.

On to `Nc1ccc(Cl)cc1N`, for which the concentration at half-maximal activity (AC50) was 12.9 µM (active).

For the compound `C[N+](C)(C)CC1CO1` (stereo not given), the call was inactive.

For `c1ccc2c(c1)oc1ccccc12`, the result was inactive.

On to `CC(C)(C)C(O)(CCc1ccc(Cl)cc1)Cn1cncn1` (stereo not given), for which the concentration at half-maximal activity (AC50) was 50 µM (active).

Regarding `CNC(=O)Oc1cccc2c1OC(C)(C)C2`, the compound was classed as inactive.
